From ChEMBL document CHEMBL1157539, “Thousands of chemical starting points for antimalarial lead identification” (Nature, 2010)

Tests used:
Format in all cases: functional
Plasmodium falciparum [1] = assay: GSK_TCMDC: Inhibition of Plasmodium falciparum 3D7 in whole red blood cells, using parasite LDH activity as an index of growth. Test compounds present at 2uM
Plasmodium falciparum [2] = assay: GSK_TCMDC: Inhibition of Plasmodium falciparum Dd2 in whole red blood cells, using parasite LDH activity as an index of growth. Test compounds present at 2uM
HepG2 = assay: GSK_TCMDC: Percent inhibition of human HepG2 cell line. Test compounds present at 10uM.

SMILES | Inhibition (Plasmodium falciparum [1]) [%] | Inhibition (Plasmodium falciparum [2]) [%] | Inhibition (HepG2) [%]
N#Cc1ccc(N2CCN(Cc3ccc(-c4ccc(-c5nc6ccccc6[nH]5)s4)cc3)CC2)nc1.O=C(O)C(F)(F)F | 99 | 63 | 17
Cc1ccc(Cn2c(N3CCC(C(=O)NCc4cccs4)CC3)nc3ccccc32)cc1 | 99 | 71 | 0
C[C@H](Cc1ccc(Oc2ccc(C[C@@H](C)NC[C@H](O)c3cccc(Cl)c3)cc2)cc1)NC[C@H](O)c1cccc(Cl)c1.Cl | 100 | 96 | 99
COC(=O)c1cc(OC)c(OC)cc1NC(=O)NC12CC3CC(CC(C3)C1)C2 | 94 | 3 | 6
N#CC(NC(=O)C=Cc1ccccc1)c1ccccc1 (configuration not stated) | 95 | 3 | 3
Cc1nc2ccccc2c(=O)n1/N=C/c1ccccc1[N+](=O)[O-] | 94 | 26 | 0
CCOc1ccc(-c2nonc2NC(=O)c2ccccc2Cl)cc1OCC | 100 | 100 | 3
O=C(/C=C/c1ccc(Cl)c(Cl)c1)NC1CCN(CCCNC(=O)c2cccc(Cl)c2)CC1.O=C(O)C(F)(F)F | 100 | 28 | 36
COc1ccc(S(=O)(=O)N(CC(=O)NN=C(C)c2cccs2)c2cc(C)cc(C)c2)cc1OC | 97 | 43 | 12
CCOc1ccc(NC(=O)c2cn3nc(-c4ccc(OCC)cc4)cc3nc2C2CCNCC2)cc1.Cl | 100 | 39 | 36
COc1ccc2c(NN=Cc3ccncc3)ccnc2c1 | 95 | 6 | 0
CCN(CC)CCCC(C)N=c1cc(C=Cc2ccccc2Cl)[nH]c2cc(Cl)ccc12.O=P(O)(O)O (configuration not stated) | 99 | 77 | 0
CN(C)c1cc(NN=Cc2cc(Cl)ccc2O)nc(N(C)C)n1 | 98 | 98 | 3
COc1cc(NC(=O)c2nn(CCCN3CCC(N4CCCC4)CC3)cc2-c2ccc(Cl)c(Cl)c2)cc(OC)c1OC | 100 | 100 | 76
CC(C)C(=O)n1ncc2c3c(N)nc(N)nc3ccc21 | 87 | 3 | 0
Cn1nccc1C(=O)NCCNCc1ccc(-c2cccc(-c3nc4ccccc4[nH]3)c2)cc1.O=C(O)C(F)(F)F | 100 | 87 | 35
CN1CCCC(CN2CCN(Cc3ccc(-c4ccc(-c5nc6ccccc6[nH]5)s4)cc3)CC2)C1.O=C(O)C(F)(F)F (configuration not stated) | 100 | 100 | 57
Cc1ccc(NC(=O)NC2CCN(CCCCCNC(=O)/C=C/c3ccc(Cl)c(Cl)c3)CC2)cc1 | 100 | 19 | 41
CON(CCCN(C)C)C(=N)N.Cl | 92 | 0 | 3
O=S(=O)(c1ccccc1OC(F)(F)F)C1CC2CCC(C1)N2S(=O)(=O)c1cccc(C(F)(F)F)c1 (configuration not stated) | 99 | 99 | 5
CC(C)CNCc1cccc(-c2ccc(CN(CCCN3CCN(C)CC3)C(=O)/C=C/c3ccccc3)cc2)c1.O=C(O)C(F)(F)F | 92 | 90 | 48
CN(C)Cc1ccc(-c2ccc3ccnc(N)c3c2)cc1 | 100 | 100 | 20
CC(NC(=O)c1ccc(O)c(-c2ccc(Cl)c(Cl)c2)c1)C(=O)NCCN1CCCCC1 (configuration not stated) | 97 | 3 | 0
CCOC(=O)c1cnc2c(OC)cc(OC)c(Cl)c2c1Nc1cccc(C)c1C | 100 | 99 | 5
